Assay results reported in PubChem BioAssay (EPA / NIEHS).
The source made the active and inactive calls. The calls were made as follows: active = hit-call score of the fitted dose curve at least 0.9, where 1 is the maximum; inactive = score below 0.9.

These molecules were tested on Interleukin-8 (IL8), CXCL8 (gene 3576) (assay: BSK_BE3C_IL8: BioMAP Diversity Plus: BE3C Assay for Interleukin-8 (IL8) Biomarker Activity (AID 2284280)). Conditions: primary human bronchial epithelial cells.
Experimental: BSK_BE3C is a cell-based, multiplexed-readout assay that uses bronchial epithelial cell, a human lung primary cell, with measurements taken at 24 hours after chemical dosing in a 96-well plate.BSK_BE3C_IL8 is an assay component measured in the BSK_BE3C assay. It measures IL-8 antibody related to regulation of gene expression using ELISA technology.Data from the assay component BSK_BE3C_IL8 was analyzed at the endpoint, BSK_BE3C_IL8, in the positive analysis fitting direction relative to DMSO as the negative control and baseline of activity. Using a type of binding reporter, gain or loss-of-signal activity can be used to understand protein changes. To generalize the intended target to other relatable targets, this assay endpoint is annotated to the 'cytokine' intended target family, where the subfamily is 'interleukins'.
The levels of cell surface (or secreted, indicated by the prefix "s") biomarker endpoints were measured by ELISA. Overt cytotoxicity to cells in confluent adherent cultures (all systems other than the BT system) was assessed by measuring total protein levels using sulforhodamine B (SRB) staining in parallel cultures at the time of biomarker measurements, indicated as SRB endpoints. For proliferation assays for adherent cell types, individual cell types are cultured at sub-confluence and relative cell numbers quantified by SRB staining at time points optimized for each system (48 h: 3C and CASM3C systems; 72 h: BT and HDF3CGF systems; 96 h: SAg system). SRB was performed by staining cells with 0.1% SRB after fixation with 10% TCA and reading wells at 560 nm.Viability and proliferation of PBMC (T cells) was quantified by Alamar Blue reduction for the SAg and BT systems. For PBMC viability (referred to as PBMC Cytotoxicity within the assay endpoint names), cells were plated (75,000/well in a 96-well plate) and then chemical samples added for 1 h before addition of activators, SEB and TSST-1 (20 ng/mL final concentration each). Cells were incubated for 90 h. Then, Alamar Blue (20 uL/well) (Invitrogen, Cat DAL1100) was added for 6 h, and the plates were read with a fluorescence microplate reader at 546/580 nm (excitation/emission). For PBMC proliferation, cells were plated and activated as above but incubated for only 16 h prior to addition of Alamar Blue. Plates were read after 6 h.
With `O=S(=O)(F)C(F)(F)C(F)(F)C(F)(F)C(F)(F)C(F)(F)C(F)(F)C(F)(F)C(F)(F)F` the outcome was “inactive”.
`O=C(O)C(F)(OC(F)(F)C(F)(F)C(F)(F)F)C(F)(F)F` (stereo not given) was tested, and the outcome was “inactive”.
`O=C(O)C=CC(F)(C(F)(F)F)C(F)(F)F` was tested, and the outcome was “inactive”.
`COP(=O)(CCC(=O)NCO)OC` was tested, and the outcome was “inactive”.
`NC(=O)C(F)(F)C(F)(F)F` was tested, and the outcome was “inactive”.
`OCC(F)(F)OC(F)(F)C(F)(F)OC(F)(F)C(F)(F)OC(F)(F)CO` was tested, and the outcome was “inactive”.
With `CC(O)C(F)(F)C(F)(F)F` (stereo not given) the outcome was “inactive”.
With `FC(F)(F)C(F)(C(F)(F)F)C(F)(F)C(F)(F)CC1CO1` (stereo not given) the outcome was “inactive”.
In the case of `O=C(O)C(F)(F)OC(F)(F)C(F)(F)OC(F)(F)C(=O)O`, the outcome is reported as “inactive”.
For `OCC(F)(F)OC(F)(F)C(F)(F)OC(F)(F)CO`, the outcome was “inactive”.
For `C=CC(=O)OCC(F)(F)C(F)F`, the outcome was “inactive”.
In the case of `O=C(O)C(F)(F)OC(F)(F)C(F)(F)OC(F)(F)F`, the outcome is reported as “inactive”.
With `COC(=O)C(F)(F)C(F)(F)OC(F)(C(F)(F)F)C(F)(F)OC(F)=C(F)F` (stereo not given) the outcome was “inactive”.
For `OCC(F)(F)OC(F)(F)C(F)(F)OC(F)(F)C(F)(F)OC(F)(F)F`, the outcome was “inactive”.
For `O=C(O)C(F)(F)C(F)(F)C(=O)O`, the outcome was “inactive”.
